Only some compounds are listed: those with a hit (about 3.1% of all), similar ones and a draw of the others.
INS-1E GSIS act – primary screen for activators of insulin secretion dependent on glucose, INS-1E cells, GLuc reporter luminescence. INS-1E GLuc reporter insulin secretion, 2-3 h. activation, % at 16.6 µM. 370,000 compounds, 0.61% hits. AID 743287;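 active means lowest replicate activation of at least 40%, so every replicate reaches that level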;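 further: 0% = median of neutral control wells and 100% = median of IBMX positive control wells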
DENV2 CPE rescue – inhibitors of DENV2 cytopathic effect; DENV2-infected cells, cytopathic effect rescue, plate reader; CPE inhibition, % at 9.99 µM; 350,000 compounds, 1.7% hits; AID 651640; in the data active means CPE inhibition above about 20%, passing the limit was not always enough; inconclusive means no clear call, values can overlap the other calls; tested in BHK-21 cells;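 further: 0% = median of neutral control wells and 100% = median of positive control wells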
AF4-AF9 inh – MLL-AF4/AF9 protein interaction inhibition; P42568; AlphaScreen, biotin-AF4 peptide binding to FLAG-AF9; inhibition, % at 10 µM; 350,000 compounds, 0.47% hits; AID 651704;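 active means every replicate reaching a set inhibition limit, whatever the replicate mean, cut at about 25% in these data; inconclusive means mean inhibition reaches that limit but some replicates miss it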;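 further: 0% = plate neutral control median and 100% = total signal loss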
Target sequence (P42568 whole entry, looked up): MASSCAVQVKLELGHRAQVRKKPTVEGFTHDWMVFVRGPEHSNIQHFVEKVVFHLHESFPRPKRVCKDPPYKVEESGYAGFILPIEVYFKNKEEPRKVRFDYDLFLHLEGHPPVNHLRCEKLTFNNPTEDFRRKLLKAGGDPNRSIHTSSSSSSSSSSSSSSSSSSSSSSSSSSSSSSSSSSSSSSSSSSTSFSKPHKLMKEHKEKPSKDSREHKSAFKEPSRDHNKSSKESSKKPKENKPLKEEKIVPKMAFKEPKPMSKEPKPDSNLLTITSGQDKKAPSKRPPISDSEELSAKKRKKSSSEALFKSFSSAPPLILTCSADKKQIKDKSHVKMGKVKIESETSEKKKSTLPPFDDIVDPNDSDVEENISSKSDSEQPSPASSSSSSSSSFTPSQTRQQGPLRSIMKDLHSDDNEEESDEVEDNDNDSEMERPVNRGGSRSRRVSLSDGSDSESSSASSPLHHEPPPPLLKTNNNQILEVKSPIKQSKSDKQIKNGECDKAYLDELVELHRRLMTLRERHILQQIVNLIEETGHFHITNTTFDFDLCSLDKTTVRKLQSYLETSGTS
RAD52 anneal inh – blocks human RAD52 DNA annealing; inhibition, % at 18.7 µM; AID 651710; 360,000 compounds, 0.46% hits; recombinant RAD52 DNA annealing, FRET fluorescence; P43351;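 active means every replicate showing at least 50% inhibition; inconclusive means mean inhibition at least 50% but not in every replicate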
dFosB act – mouse delta FosB homodimer activation; P13346; purified delta FosB, TAMRA-CDK5 oligo fluorescence polarization; percent of positive-control signal above neutral wells; activation, % at 25 µM; 340,000 compounds, 0.99% hits; AID 493131;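 active means mean activation above about 17%, with every replicate also reaching it, limit read from the data, passing the limit was not always enough; inconclusive means only one of the two conditions met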
RAD54 branch – blocks human RAD54 Holliday junction branch migration | AID 602329 | inhibition, % at 10.4 µM | FAM/BHQ fluorescence | 360,000 compounds, 0.14% hits;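 active means mean normalized replicate activity at least 40 and at least half of replicates scoring 40 or more; inconclusive means only one of the two criteria met; inactive means mean below 40 and under half of replicates reaching 40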;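 further: 0% = median of neutral control wells and 100% = median of positive control wells; inhibitors cause a drop in the FAM fluorescence signal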
An asterisk follows results filed as active; ? = inconclusive; . = no result shown; ! = a repeat was not active.

SMILES	INS-1E GSIS act	DENV2 CPE rescue	AF4-AF9 inh	RAD52 anneal inh	dFosB act	RAD54 branch
CCC(=O)N1CC2(C1)[C@H](c1ccccc1)[C@@H](CO)N2S(=O)(=O)Cc1ccccc1	10	-14	-1	-12	.	.
COc1ccc(C#Cc2ccc([C@@H]3[C@@H](CO)N4CCCCN(S(=O)(=O)c5cn(C)cn5)C[C@H]34)cc2)cc1	-10	43*	1	2	.	3
COCC#Cc1cnc2c(c1)C(=O)N([C@@H](C)CO)C[C@H](C)[C@H](CN(C)C(=O)Nc1cc(F)ccc1F)O2	5	-3	-3	-8	.	-3
O=C1CN(/N=C/c2ccc([N+](=O)[O-])o2)C(=O)N1	.	-11	25*	-47	.	-5
Cc1ccc(S(=O)(=O)c2ncccc2N)cc1	4	4	-3	0	3	9
Cc1cc(C(C)(C)C)ccc1OCCCCN1CCCC1	13	.	.	.	4	.
C(=C\c1ccc(C2[C@@H]3CN(Cc4cccnc4)C[C@H]2N3)cc1)/c1ccccc1 (stereo partly specified)	-13	-2	33*	70*!	.	.
CO[C@H]1CC[C@H]2CCN(C)C(=O)CCCN(C)C(=O)c3cccc(C#N)c3OC[C@@H]1O2	13	6	-1	-11	.	0
C[C@@H]1CCCCO[C@H](CN(C)Cc2ccc(C(=O)O)cc2)[C@@H](C)CN([C@H](C)CO)C(=O)c2cc(NC(=O)c3ccncc3)ccc2O1	-2	-12	-2	48	.	6
CC(=O)N(C)C[C@@H]1Oc2cc(-c3ccncc3)ccc2S(=O)(=O)N([C@H](C)CO)C[C@@H]1C	26	29*	-2	4	.	6
O=C(CSc1nnc(-c2ccc(Br)cc2)o1)Nc1cccc(C(=O)O)c1	18	?	-6	-7	-2	1
CCC(CN(C)C)Oc1cc(NCc2ccccc2)c2ncn(C(C)C)c2c1 (stereo unspecified)	.	.	.	.	16	70*
CC(C)CNC(=O)c1cccc2c1-c1ccccc1C2=O	31	4	42*	-4	5	-1
Cc1cc2nc(NCCCO)n(CC(=O)c3cc(C(C)(C)C)c(O)c(C(C)(C)C)c3)c2cc1C	1	32*	5	-17	7	-6
Cc1ccc(S(=O)(=O)N(C)C[C@@H]2OCCCC[C@@H](C)Oc3ccc(NC(=O)CCC(F)(F)F)cc3C(=O)N([C@@H](C)CO)C[C@@H]2C)cc1	-12	4	4	-19	.	-9
CC(C)NC(=O)Nc1ccc2c(c1)C(=O)N([C@H](C)CO)C[C@@H](C)[C@@H](CN(C)Cc1ccc(C(F)(F)F)cc1)OCCCC[C@@H](C)O2	13	42*	1	29	.	-4
Cc1ccc(OCC(=O)NNC(=O)CCC(=O)Nc2ccc(C)cc2C)cc1	57*	.	.	.	-5	-11
COC(=O)c1cc(OC)c(OC)cc1NC(=O)c1csc(C)c1	14	10	-4	-8	-2	0
C[C@@H]1CCCCO[C@@H](CN(C)S(=O)(=O)c2cn(C)cn2)[C@@H](C)CN([C@H](C)CO)C(=O)c2cc(NS(C)(=O)=O)ccc2O1	6	-1	-14	15	.	-15
COc1cc(/C=C/c2nnc3c4ccccc4ncn23)cc(OC)c1OC	26	.	9	-17	27*	.
O=C(Cc1ccccc1)N1C[C@@H]2[C@H](c3ccccc31)[C@@H](CO)N2C(=O)C1CCCCC1	-5	24*	0	-10	.	-3
CO[C@H]1CN(C)C(=O)c2ccc(NS(C)(=O)=O)cc2OC[C@@H](C)N(CCC(F)(F)F)C[C@H]1C	8	-1	1	2	.	-3
C[C@@H]1CCCCO[C@H](CN(C)S(=O)(=O)c2ccc(F)cc2)[C@H](C)CN([C@@H](C)CO)C(=O)c2cc(N(C)C)ccc2O1	-3	6	4	12	.	9
C[C@@H]1COC(=O)[C@@H](CC(=O)OC(C)(C)C)C/C=C\C[C@@H](CC(=O)NCCO)C(=O)N1	-3	24*	-2	-14	7	-8
O=C(O)COc1ccc(C(=O)Cc2ccc3c(c2)OCCCO3)c(O)c1	4	.	0	-4	-9	-4
SMILES	INS-1E GSIS act	DENV2 CPE rescue	AF4-AF9 inh	RAD52 anneal inh	dFosB act	RAD54 branch
Cc1noc(C)c1S(=O)(=O)Nc1ccc2c(c1)C(=O)N([C@H](C)CO)C[C@@H](C)[C@H](CN(C)S(=O)(=O)c1cccs1)OCCCC[C@@H](C)O2	-18	-8	.	.	.	-8
O=S(=O)(c1ccccc1)N1C[C@@H]2N[C@H](C1)C2c1ccc(/C=C/c2ccccc2)cc1 (stereo partly specified)	18	-5	-2	87*!	.	.
COc1ccc2c(c1)[C@@]1(OCCC=C[C@H]1C)C(=O)N2CC1CC1	53*	14	.	-2	.	.
CCCN(CCC)CCNC(=O)C1CCCN(S(=O)(=O)c2ccc3c(c2)oc(=O)n3C)C1 (stereo unspecified)	.	.	.	.	2	-5
CC(C)(C)c1ccc(C#C[C@@H]2C=C[C@H]3OC(=O)CC/C=C/CCC(=O)OC[C@H]3O2)cc1	95*	-4	2	-21	.	.
C[C@@H]1CN([C@@H](C)CO)C(=O)c2cccc(NC(=O)C3CCOCC3)c2O[C@@H]1CN(C)Cc1ccc(Oc2ccccc2)cc1	-9	3	6	15	.	-7
COc1ccc(N2CCN(C(=O)C3CCN(S(=O)(=O)c4c(C)noc4/C=C/N(C)C)CC3)CC2)cc1	15	5	4	-11	-20	3
CN(C)C(=O)C[C@H]1C[C@@H]2c3cc(NC(=O)Nc4ccccc4)ccc3O[C@@H]2[C@@H](CO)O1	0	-6	.	.	.	2
COc1cccc(-c2cnc3c(c2)C(=O)N([C@H](C)CO)C[C@@H](C)[C@H](CN(C)Cc2ccccc2)O3)c1	-5	27*	5	8	.	-5
O=[N+]([O-])c1ccc(OCCCCCN2CCOCC2)cc1	21	26*	1	-4	-1	-5
Cc1ccc(N=Nc2ccc(O)c(/C=N\NC(=O)c3ccc(N)cc3)c2)cc1C	.	.	.	.	47*	-6
COC(=O)C1=C(C)N(Cc2cccc(C(F)(F)F)c2)C(=NCc2ccc(OC)cc2)NC1c1ccccc1C(F)(F)F (stereo unspecified)	40*	-14	.	-47	.	.
CN1C(=O)c2cccc(N(C)C)c2C1=O	3	-1	-12	-12	0	-5
CC(C)(C)[C@H]1C=C(C(=O)N2CCN(Cc3ccc4c(c3)OCO4)CC2)O[C@@H](OCCCCO)C1	-13	-7	2	-13	-5	-2
C[C@H](CO)N1C[C@H](C)[C@H](CN(C)Cc2ccc(C(=O)Nc3ccccc3N)cc2)Oc2ccc(NC(=O)Cn3cnnn3)cc2CC1=O	9	55*	1	6	.	.
CN(C)CCCNC(=O)C[C@@H]1CC[C@H]2[C@@H](COC[C@H](O)CN2S(=O)(=O)c2ccccc2)O1	4	60*	-2	3	.	-1
CO[C@@H]1CN(C)C(=O)c2cc(NC(=O)CC(F)(F)F)ccc2OC[C@H](C)N(C(=O)C2CCOCC2)C[C@@H]1C	7	26*	-4	-81	.	.
O=C(Cn1nnc(-c2ccccc2)n1)NCc1ccco1	.	.	.	.	10	.
CN1CCCCC(NC(=O)c2ccccc2)C1=O (stereo unspecified)	117*	?	.	0	.	.
CN(C)CCCN(C(=O)COc1ccc(Cl)cc1)c1nc2cc3c(cc2s1)OCO3	-18	-9	4	43	39*	23
C/C=C/Cn1c(Br)nc2c1c(=O)[nH]c(=O)n2C	65*	0	0	13	-6	-17
CC(Oc1ccc2c3c(c(=O)oc2c1)CCCC3)C(=O)NCCN1CCOCC1 (stereo unspecified)	17	7	0	-16	-11	-2

Screening data as filed in PubChem BioAssay.
